Measurements: PubChem BioAssay (NCI)
The panel holds about 79,000 compounds, 15% with a hit somewhere; the sample as a whole holds those more often. A number with no mark means an inactive call. Calls of active or inactive are those of the source. Rule as the data show it: active = growth inhibition above about 70%; inactive = the rest.

Assay: NCI Yeast Anticancer Drug Screen. Data for the mlh1 rad18 strain (AID 175)
Settings: S. cerevisiae mlh1 rad18 strain growth inhibition; at 50.0 µM (retest, dose inferred, filed as 5.0); hits give high values
Procedure, shortened: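 Test agents were incubated with a yeast strain of defined genotype (DNA damage repair defect). Inhibition of growth was derived by comparison with vehicle-exposed cultures.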

| Structure (SMILES) | growth inhibition |
| --- | --- |
| Nc1nc2c(ccc3ccccc32)s1 | 72% (active) |
| O=C(O)CCCCC1CCCCC1.[Cu+2] | 94% (active) |
| O=Cc1ccc(O)c2ccccc12 | 88% (active) |
| CC(=Nc1ccc(N(C)C)cc1)c1ccccc1 | 78% (active) |
| C/C(Cl)=N\OC(=O)Nc1ccc(C)cc1 | 96% (active) |
| COC(=O)C1CCC(c2ccccc2)CC1C(=O)OC (stereo not given) | 9% |
| CCCCNC(=S)NC1C2CC3CC(C2)CC1C3 (stereo not given) | 93% (active) |
| CCN(CC)CCOC(=O)CCN1CC2CCC(CC2)C1 | 10% |
| CCOc1ccc(-c2nc3ccc(-c4nc5ccc(N6CCN(C)CC6)cc5[nH]4)cc3[nH]2)cc1 | 98% (active) |
| NC(CCC(=O)NC(CS(=O)(=O)O)C(=O)O)C(=O)O (stereo not given) | -2% |
| CSc1cc(C(=O)O)nc(N)n1 | -4% |
| CCN(CC)CCCNc1c(O)cc(C)c2sc3ccccc3c(=O)c12 | 98% (active) |
| C=C1C(=O)OC2C1CC1OC2C(C)CCC/C(C)=C\CCC1(C)O (stereo not given) | 20% |
| O=C1C=CC2=Nc3ccccc3CCC2=C1 | 97% (active) |
| CC(C)CC(CC(C)C)OP(=O)(O)OC(CC(C)C)CC(C)C | 82% (active) |
| O=C(O)c1ccccc1Cc1ccc2c(c1)Cc1ccccc1-2 | 80% (active) |
| Nc1c(F)cccc1F | 3% |
| COc1cc(OC)c(SSCCCCS(=O)O)c(OC)c1 | 36% |
| S=C1Nc2cnc3ccccc3c2SC1c1ccccc1 (stereo not given) | 98% (active) |
| CC(C)CCCC(C)[C@H]1CCC(C2C[C@@H](O)[C@@H]3CC(O)[C@@H](O)C[C@]3(CO)C2=O)[C@]1(C)CCO (stereo not given in full) | 98% (active) |

| Structure (SMILES) | growth inhibition |
| --- | --- |
| CN(C)CC(CN(C)C)C(=O)c1ccc(Oc2ccc(Cl)c(Cl)c2)cc1 | 96% (active) |
| CN1c2ccccc2C(C)(C)C12C=Cc1cc(O)ccc1O2 (stereo not given) | 33% |
| CC(C)Cc1ncc(CC(C)C)n(O)c1=O | 98% (active) |
| Nc1ccc(SSc2ccc(N)cc2)cc1 | 98% (active) |
| N#CCC1CC(=O)c2[nH]c3ccccc3c2C1 (stereo not given) | -121% |
| O=C1c2ccccc2C(=O)c2sccc21 | 92% (active) |
| CC/C(=C(\CC)c1ccc(O)c(CN(C)C)c1)c1ccc(OC)cc1 | 98% (active) |
| O=S(=O)(O)N=Nc1ccc(O)cc1 | 98% (active) |
| O=C1CCSC(=S)N1c1ccc(N=Nc2ccccc2)cc1 | 94% (active) |
| CC(C)C(=O)NNc1ccccc1 | 92% (active) |
| O=C(CBr)c1ccc2cc(Br)c3ccccc3c2c1 | 95% (active) |
| O=C1c2cc3c(cc2CC1Br)CCC3 (stereo not given) | 99% (active) |
| O=C1NC(=O)N(c2ccc(Cl)c(Cl)c2)C1=O | 4% |
| C[n+]1c(-c2cccc(OCCOCCOc3cccc(-c4c5cc(N)ccc5c5ccc(N)cc5[n+]4C)c3)c2)c2cc(N)ccc2c2ccc(N)cc21 | 95% (active) |
| N#CC(C#N)C(C#N)c1ccc(Cl)c(Cl)c1 (stereo not given) | 100% (active) |
| CCCCCCCCCCCCOC(=O)C[n+]1cccc(C(=O)Nc2ccc(Cl)cc2)c1 | 99% (active) |
| CCC(=O)c1ccc2ccc3ccccc3c2c1 | 64% |
| Cc1ccc(S(=O)(=O)NC(=O)CC2CCCCC2)cc1 | 96% (active) |
| c1ccc(N/N=C(/CC/C(=N\Nc2ccccc2)c2ccccc2)c2ccccc2)cc1 | 92% (active) |
| Cc1c(N)cc(I)cc1[N+](=O)[O-] | 10% |

Same assay, conditions: S. cerevisiae mlh1 rad18 strain growth inhibition; at 50.0 µM; hits give high values

| Structure (SMILES) | growth inhibition |
| --- | --- |
| Nc1nc2c(ccc3ccccc32)s1 | 57.6% |
| O=C(O)CCCCC1CCCCC1.[Cu+2] | 1.85% |
| O=Cc1ccc(O)c2ccccc12 | 64.5% |
| CC(=Nc1ccc(N(C)C)cc1)c1ccccc1 | 71% (active) |
| C/C(Cl)=N\OC(=O)Nc1ccc(C)cc1 | 60.4% |
| COC(=O)C1CCC(c2ccccc2)CC1C(=O)OC (stereo not given) | 28.6% |
| CCCCNC(=S)NC1C2CC3CC(C2)CC1C3 (stereo not given) | 97.2% (active) |
| CCN(CC)CCOC(=O)CCN1CC2CCC(CC2)C1 | -21.4% |
| CCOc1ccc(-c2nc3ccc(-c4nc5ccc(N6CCN(C)CC6)cc5[nH]4)cc3[nH]2)cc1 | 89% (active) |
| NC(CCC(=O)NC(CS(=O)(=O)O)C(=O)O)C(=O)O (stereo not given) | 85.9% (active) |
| CSc1cc(C(=O)O)nc(N)n1 | -12.3% |
| CCN(CC)CCCNc1c(O)cc(C)c2sc3ccccc3c(=O)c12 | 98.8% (active) |
| C=C1C(=O)OC2C1CC1OC2C(C)CCC/C(C)=C\CCC1(C)O (stereo not given) | 92.6% (active) |
| O=C1C=CC2=Nc3ccccc3CCC2=C1 | 95.1% (active) |
| CC(C)CC(CC(C)C)OP(=O)(O)OC(CC(C)C)CC(C)C | 79.3% (active) |
| O=C(O)c1ccccc1Cc1ccc2c(c1)Cc1ccccc1-2 | 79.2% (active) |
| Nc1c(F)cccc1F | -8.3% |
| COc1cc(OC)c(SSCCCCS(=O)O)c(OC)c1 | 40.8% |
| S=C1Nc2cnc3ccccc3c2SC1c1ccccc1 (stereo not given) | 85.3% (active) |
| CC(C)CCCC(C)[C@H]1CCC(C2C[C@@H](O)[C@@H]3CC(O)[C@@H](O)C[C@]3(CO)C2=O)[C@]1(C)CCO (stereo not given in full) | 92% (active) |

| Structure (SMILES) | growth inhibition |
| --- | --- |
| CN(C)CC(CN(C)C)C(=O)c1ccc(Oc2ccc(Cl)c(Cl)c2)cc1 | 96.3% (active) |
| CN1c2ccccc2C(C)(C)C12C=Cc1cc(O)ccc1O2 (stereo not given) | 54.1% |
| CC(C)Cc1ncc(CC(C)C)n(O)c1=O | 89.9% (active) |
| Nc1ccc(SSc2ccc(N)cc2)cc1 | 96.4% (active) |
| N#CCC1CC(=O)c2[nH]c3ccccc3c2C1 (stereo not given) | 10.4% |
| O=C1c2ccccc2C(=O)c2sccc21 | 93.9% (active) |
| CC/C(=C(\CC)c1ccc(O)c(CN(C)C)c1)c1ccc(OC)cc1 | 98.6% (active) |
| O=S(=O)(O)N=Nc1ccc(O)cc1 | 91.5% (active) |
| O=C1CCSC(=S)N1c1ccc(N=Nc2ccccc2)cc1 | 94.5% (active) |
| CC(C)C(=O)NNc1ccccc1 | 83.2% (active) |
| O=C(CBr)c1ccc2cc(Br)c3ccccc3c2c1 | 61% |
| O=C1c2cc3c(cc2CC1Br)CCC3 (stereo not given) | 92.4% (active) |
| O=C1NC(=O)N(c2ccc(Cl)c(Cl)c2)C1=O | 27.9% |
| C[n+]1c(-c2cccc(OCCOCCOc3cccc(-c4c5cc(N)ccc5c5ccc(N)cc5[n+]4C)c3)c2)c2cc(N)ccc2c2ccc(N)cc21 | 86.5% (active) |
| N#CC(C#N)C(C#N)c1ccc(Cl)c(Cl)c1 (stereo not given) | 99.5% (active) |
| CCCCCCCCCCCCOC(=O)C[n+]1cccc(C(=O)Nc2ccc(Cl)cc2)c1 | 98.4% (active) |
| CCC(=O)c1ccc2ccc3ccccc3c2c1 | 50.9% |
| Cc1ccc(S(=O)(=O)NC(=O)CC2CCCCC2)cc1 | 91.5% (active) |
| c1ccc(N/N=C(/CC/C(=N\Nc2ccccc2)c2ccccc2)c2ccccc2)cc1 | 97.5% (active) |
| Cc1c(N)cc(I)cc1[N+](=O)[O-] | 13.8% |
